Some test systems named below: NCI-H23 lung; NCI-H226 lung; HOP-62 NSCLC; NCI-H460 lung; HOP-92 NSCLC; NCI-H522 lung; A549/ATCC NSCLC; 786-0 renal; COLO 205 colon; DU-145 prostate; K-562 leukemia; MALME-3M melanoma; MDA-MB-231 breast; RXF 393 renal; SF-268 CNS; SF-295 CNS; SF-539 CNS; UACC-257 melanoma; M14 melanoma.
Holding throughout (test): NCI-60 one-dose screen, 48 h (100 = growth as untreated, 0 = no growth, -100 = all killed)
Common to all, as to settings: 10 µM

The panel holds about 83,000 compounds, 20% with a hit somewhere; the sample as a whole holds those more often.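 Values shown are percent growth following 48 h exposure of cells in 96-well plates to a single concentration of compound; below 10 was considered active.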 Values without a mark were called inactive. Activity calls are given as the source filed them.

Consider `CS(=O)(=O)c1nccc(-c2c(-c3cccc(OCc4ccccc4)c3)nc3sccn23)n1`, for which the growth with NCI-H23 lung was 53.6%; in the assay on NCI-H226 lung it was 50.8%; with HOP-62 NSCLC, 92.9%; in the assay with NCI-H460 lung it was 103%; with HOP-92 NSCLC it was 51.8%; in the assay on NCI-H522 lung, 5.91% (active). Moreover, the growth with A549/ATCC NSCLC was 106%; in the assay with 786-0 renal, 86.3%; in the assay on COLO 205 colon, 88.4%; in the assay on DU-145 prostate it was -59.6% (active); in the assay on K-562 leukemia it was 47.1%; in the assay with MALME-3M melanoma it was 58.7%. The growth is 61.4% in the assay on MDA-MB-231 breast; 90.7% in the assay on RXF 393 renal; 97% in the assay on SF-268 CNS; 101% in the assay with SF-295 CNS; 90% with SF-539 CNS; 27.8% in the assay with UACC-257 melanoma. In the assay on M14 melanoma, the growth was 72.3%.

For the compound `O=C(CCCSc1nc(-c2ccc(Cl)cc2)cc(-c2ccc(Cl)cc2)n1)NO`, the growth in the assay with NCI-H23 lung was 13.2%; with NCI-H226 lung it was 2.42% (active); in the assay with HOP-62 NSCLC, 15.4%; in the assay on NCI-H460 lung it was 0.534% (active); in the assay with HOP-92 NSCLC it was 28%; in the assay with NCI-H522 lung, 6% (active). Besides, the growth was 10.2% in the assay on A549/ATCC NSCLC; 6.25% (active) in the assay with 786-0 renal; 9.44% (active) in the assay on COLO 205 colon; 15.1% in the assay with DU-145 prostate; 5.07% (active) with K-562 leukemia; 2.37% (active) in the assay on MALME-3M melanoma. For the same compound, the growth in the assay with MDA-MB-231 breast is 14.6%; with RXF 393 renal it was -15.3% (active); with SF-268 CNS, 11.6%; in the assay on SF-295 CNS, -4.84% (active); in the assay with SF-539 CNS, -23% (active); with UACC-257 melanoma it was 13.2%. In addition, in the assay with M14 melanoma, the growth is -15.5% (active).

For the compound `OCC1OC2C(NC(=S)N2c2ccccc2)C(O)C1O` (configuration not stated), the growth in the assay on NCI-H23 lung was 102%; in the assay with NCI-H226 lung, 95.5%; in the assay on HOP-62 NSCLC it was 101%; in the assay with NCI-H460 lung it was 105%; with HOP-92 NSCLC, 90.5%; in the assay on NCI-H522 lung, 104%. In addition, the growth in the assay with A549/ATCC NSCLC is 93.9%; in the assay on 786-0 renal, 110%; in the assay with COLO 205 colon, 105%; in the assay on DU-145 prostate it was 107%; in the assay with K-562 leukemia, 108%; with MALME-3M melanoma, 131%. The growth in the assay with MDA-MB-231 breast is 99.8%; with RXF 393 renal it was 108%; with SF-268 CNS, 96.8%; with SF-295 CNS, 99.8%; in the assay with SF-539 CNS, 102%; in the assay on UACC-257 melanoma it was 102%. The growth with M14 melanoma is 120%.

In the case of `O=C(Nc1ccc(NS(=O)(=O)c2ccc(F)cc2)cc1)C12CC3CC(CC(C3)C1)C2`, the growth is 94.9% with NCI-H23 lung; 92% with NCI-H226 lung; 104% with HOP-62 NSCLC; 101% in the assay with NCI-H460 lung; 106% with HOP-92 NSCLC; 86.4% in the assay on NCI-H522 lung. Besides, the growth with A549/ATCC NSCLC is 86.6%; in the assay with 786-0 renal, 103%; in the assay on COLO 205 colon it was 101%; in the assay on DU-145 prostate, 103%; in the assay with K-562 leukemia it was 74.7%; in the assay on MALME-3M melanoma, 87.1%. Besides, the growth in the assay with MDA-MB-231 breast was 96.2%; with RXF 393 renal it was 105%; with SF-268 CNS, 97.4%; with SF-295 CNS it was 91.2%; in the assay on SF-539 CNS, 106%; in the assay with UACC-257 melanoma, 91.6%. Besides, the growth with M14 melanoma is 96.6%.

Regarding `CN(C)CCCSc1ccccc1NC1=C(Cl)C(=O)C(Nc2ccccc2SCCCN(C)C)=C(Cl)C1=O`, the growth with NCI-H23 lung was -43.4% (active); with NCI-H226 lung, 93.5%; in the assay with HOP-62 NSCLC, 118%; with NCI-H460 lung, 103%; in the assay on HOP-92 NSCLC it was 79%; in the assay with NCI-H522 lung, -78.2% (active). In addition, the growth in the assay on A549/ATCC NSCLC was 101%; with 786-0 renal it was 42.9%; in the assay on COLO 205 colon, 17.9%; in the assay on DU-145 prostate, 87.4%; with K-562 leukemia, -18.8% (active); with MALME-3M melanoma, -28.8% (active). Moreover, the growth with MDA-MB-231 breast is 44.9%; with RXF 393 renal, 45.8%; in the assay on SF-268 CNS, 43.7%; with SF-295 CNS, 101%; in the assay on SF-539 CNS, 42.8%; with UACC-257 melanoma, 85%. Moreover, the growth in the assay on M14 melanoma is 94.7%.

For the compound `O=[N+]([O-])c1cc(Cl)cc(Cl)c1O`, the growth was 97.7% with NCI-H23 lung; 101% in the assay on NCI-H226 lung; 91.5% in the assay on HOP-62 NSCLC; 105% with NCI-H460 lung; 105% in the assay on HOP-92 NSCLC; 82.3% in the assay with NCI-H522 lung. Also, the growth was 97.4% with A549/ATCC NSCLC; 99.9% in the assay on 786-0 renal; 108% in the assay with COLO 205 colon; 105% in the assay on DU-145 prostate; 109% in the assay on K-562 leukemia; 97.1% in the assay on MALME-3M melanoma. The growth in the assay with MDA-MB-231 breast was 110%; with RXF 393 renal it was 104%; in the assay with SF-268 CNS, 100%; in the assay with SF-295 CNS, 97.3%; with SF-539 CNS, 89.7%; in the assay with UACC-257 melanoma, 104%. Also, the growth with M14 melanoma was 96.9%.

For the compound `O=C(Nc1cccc2c1CCCC2)c1cc2ccccc2cc1O`, the growth with NCI-H23 lung was 3.43% (active); in the assay with NCI-H226 lung it was 35.1%; with HOP-62 NSCLC, 69.9%; with NCI-H460 lung, 27.3%; with HOP-92 NSCLC it was -20.6% (active); in the assay with NCI-H522 lung, 18.8%. For the same compound, the growth in the assay with A549/ATCC NSCLC was 33.8%; in the assay with 786-0 renal, 43.7%; in the assay with COLO 205 colon, 92.3%; with DU-145 prostate, 51.2%; in the assay on K-562 leukemia, 16.9%; in the assay with MALME-3M melanoma, 26.8%. Also, the growth is 34.8% with MDA-MB-231 breast; 39.5% in the assay with RXF 393 renal; 38.2% with SF-268 CNS; 79.9% in the assay with SF-295 CNS; 34.2% in the assay with SF-539 CNS; 22.3% in the assay with UACC-257 melanoma. For the same compound, the growth in the assay with M14 melanoma is 21.5%.

Take `Oc1ccc(/C=N/N=C2c3ccccc3-c3ccccc32)c(O)c1`: the growth with NCI-H23 lung is 70.2%; in the assay on NCI-H226 lung it was 60.5%; in the assay with HOP-62 NSCLC, 82.3%; with NCI-H460 lung, 83.2%; in the assay with HOP-92 NSCLC, 79.5%; in the assay on NCI-H522 lung, 74.5%. Besides, the growth in the assay with A549/ATCC NSCLC is 54.8%; with 786-0 renal, 80.4%; in the assay on COLO 205 colon, 88%; with DU-145 prostate, 90%; in the assay with K-562 leukemia it was 64.8%; in the assay on MALME-3M melanoma, 105%. In addition, the growth is 48.3% with MDA-MB-231 breast; 49.6% in the assay with RXF 393 renal; 83.1% in the assay with SF-268 CNS; 101% in the assay on SF-295 CNS; 89.1% in the assay on SF-539 CNS; 84.7% in the assay on UACC-257 melanoma. The growth in the assay with M14 melanoma was 74.4%.

Values taken from PubChem BioAssay (NCI).
